Each structure is given as a SMILES string. Activity calls are given as the source filed them. Calls follow the shape of the dose curve; as a rule, active = well fitted activation curve with a large enough effect in the repeat runs; inconclusive = weak or mixed curves; inactive = flat fitted curve, though single readings scatter.
% is scaled to controls: 0 for no effect and ±100 for the full control effect.

The nature of this assay: Caspase-3/7 induction in CHO-K1 cells by small molecules, qHTS assay (AID 1346980). Also: nearly all actives have a fitted effect of over 15% in size. To be noted: CHO-K1 caspase-3/7 induction, Caspase-Glo luminescence, 17 h; series mostly up to 92.4 µM; caspase-3/7 activation: at the top concentration. An excerpt: National Center for Advancing Translational Sciences [NCATS]
NIH Chemical Genomics Center [NCGC]
U.S. Environmental Protection Agency [EPA]
National Institutes of Environmental Health Sciences [NIEHS]
National Toxicology Program [NTP]
Apoptosis is a process of programmed cell death and plays a central role in the development of multicellular organisms. It is a highly regulated process and induces cell death by activating caspases, which are the members of cysteine aspartic acid-specific protease (caspase) family. Caspases involved in apoptosis are classified by their mechanism of action as initiator caspases (caspase-2, -8, -9 and -10) and executioner caspases (caspase-3, -6, and -7). Inhibition of apoptosis results in number of cancers, autoimmune diseases, inflammatory diseases and viral infection. To identify small molecule compounds that induce apoptosis, a homogeneous, luminescent Caspase-Glo 3/7 assay was used. Wild type CHO-K1 cells were used to screen Tox21 libraries for identifying caspase-3/7 activity inducers.
CHO-K1 cells were dispensed at 1,500 per well in 5uL of culture medium into white solid bottom 1536-well plates (Corning Life Sciences, Corning, NY) using a Multidrop Combi (Thermo Scientific, Waltham, MA) dispenser. The assay plates were incubated at 37 C and 5% CO2 for 5hr, and then 23nL of compounds dissolved in DMSO and positive control were transferred using a Pintool station (Wako, San Diego, CA). The assay plates were incubated at 37C and 5% CO2 for 17hr. For caspase-3/7 activity read, 4uL of Caspase-Glo 3/7 reagent (Promega Corporation, Madison, WI) was added to each well of the assay plates using Flying Reagent Dispenser (FRD, Aurora Discovery, San Diego, CA) and incubated the assay plates at room temperature for 30min. The luminescence signal was quantified using a ViewLux plate reader (Perkin Elmer, Shelton, CT).
`CC1(C)OC[C@@H](COC(=O)CCc2ccc(OC[C@@H](O)CNCCNC(=O)N3CCOCC3)cc2)O1`: the “caspase-3/7 activation” value was 0.458% [at 42.5 µM] (inactive).

As to `CC(C)CCCO`, the “caspase-3/7 activation” value is -0.574% (inactive).

On to `CC1=CCC(O)(C(C)C)CC1` (stereo not given), for which the “caspase-3/7 activation” value is -0.973% (inactive).

In the case of `CCN1CCOCC1`, the “caspase-3/7 activation” value is 1.09% (inactive).

Take `c1ccc(Cc2ccccc2)cc1`: the “caspase-3/7 activation” value was 0.939% (inactive).

Regarding `Nc1ccn([C@@H]2O[C@H](CO)[C@@H](O)C2(F)F)c(=O)n1`, the “caspase-3/7 activation” value was 0.0444% [at 42.5 µM] (inactive).

Regarding `CCCCCCCC1CCCC1=O` (stereo not given), the “caspase-3/7 activation” value was 0.071% (inactive).

As to `CC(C)(C)c1ccc(-c2ccc(C(C)(C)C)cc2)cc1`, the “caspase-3/7 activation” value is 0.242% (inactive).

`CCCCc1ccc2c(n1)[C@@H](c1ccc(OC)cc1C[C@H](C)C(=O)O)[C@H](C(=O)O)[C@H]2c1ccc2c(c1)OCO2`: the “caspase-3/7 activation” value was -0.0401% (inactive).

Take `NCCCC[C@H](N[C@@H](CCc1ccccc1)C(=O)O)C(=O)N1CCC[C@H]1C(=O)O`: the “caspase-3/7 activation” value is 0.0678% [at 42.5 µM] (inactive).

`Cc1ncc([C@@H](CCCCCCc2ccc3c(n2)NCCC3)CC(=O)O)cn1`: the “caspase-3/7 activation” value is -0.836% (inactive).

In the case of `CCCCOCCOC(=O)CCCCCCCCC(=O)OCCOCCCC`, the “caspase-3/7 activation” value was -1.81% (inactive).

`N[C@@H](CCC(=O)O)C(=O)O`: the “caspase-3/7 activation” value is 0.176% (inactive).

Turning to `COc1c(N2CCNC(C)C2)c(F)cc2c(=O)c(C(=O)O)cn(C3CC3)c12` (stereo not given), the “caspase-3/7 activation” value was -0.746% [at 42.5 µM] (inactive).

With `Nc1c2c(nc3c1CCC3)CCCC2`, the “caspase-3/7 activation” value was -1.58% [at 42.5 µM] (inactive).

Regarding `CC(C)NNC(=O)c1ccncc1`, the “caspase-3/7 activation” value is 0.107% [at 42.5 µM] (inactive).

As for `CCCCCC(C)N` (stereo not given), the “caspase-3/7 activation” value is -0.111% [at 42.5 µM] (inactive).

With `COc1cc(C(=O)NCc2ccc(OCCN(C)C)cc2)cc(OC)c1OC`, the “caspase-3/7 activation” value is 0.208% [at 42.5 µM] (inactive).

For the compound `O=[N+]([O-])c1ccc(/C=N\O)o1`, the “caspase-3/7 activation” value is -0.912% [at 42.5 µM] (inactive).

Turning to `CCC(C)(CN(C)C)OC(=O)c1ccccc1` (stereo not given), the “caspase-3/7 activation” value was 0.922% [at 42.5 µM] (inactive).

As to `CC(C)(C)C(=O)Oc1ccc(S(=O)(=O)Nc2ccccc2C(=O)NCC(=O)O)cc1`, the “caspase-3/7 activation” value is 1.51% [at 42.5 µM] (inactive).

`Cc1coc2ccccc2c1=O`: the “caspase-3/7 activation” value is -0.184% [at 42.5 µM] (inactive).

As to `C=CC(C)(CCC=C(C)C)OC(=O)CC` (stereo not given), the “caspase-3/7 activation” value is -1.06% (inactive).

As to `CCCCOCCOC(=O)COc1cc(Cl)c(Cl)cc1Cl`, the “caspase-3/7 activation” value was -0.424% (inactive).

With `COCCOCC(OC)OC`, the “caspase-3/7 activation” value was 0.0586% [at 42.5 µM] (inactive).

As to `CCC1C(=O)OCC1Cc1cncn1C` (stereo not given), the “caspase-3/7 activation” value is 1.98% [at 42.5 µM] (inactive).

`CC(=O)c1ccccc1[N+](=O)[O-]`: the “caspase-3/7 activation” value is -1.34% (inactive).

`NC(=O)N[C@@H](CCC(=O)O)C(=O)O`: the “caspase-3/7 activation” value is 0.385% [at 42.5 µM] (inactive).

In the case of `CC[N+](C)(CC)CCOC(=O)C1c2ccccc2Oc2ccccc21`, the “caspase-3/7 activation” value was 3.03% [at 42.5 µM] (inactive).

With `c1coc(CNc2ncnc3nc[nH]c23)c1`, the “caspase-3/7 activation” value is -1.9% (inactive).

As to `CC[N+](CC)(CC(=O)Nc1c(C)cccc1C)Cc1ccccc1` (tested in a mixture with another compound), the “caspase-3/7 activation” value was 0.0714% [at 42.5 µM] (inactive).

In the case of `CCO[Si](OCC)(OCC)c1ccccc1`, the “caspase-3/7 activation” value is -0.692% (inactive).

`CCC(C)(CCCC(C)C)OC(C)=O` (stereo not given): the “caspase-3/7 activation” value was -0.0244% (inactive).

On to `Cc1ncc(COP(=O)(O)O)c(C=O)c1O`, for which the “caspase-3/7 activation” value is -0.915% [at 42.5 µM] (inactive).

Take `CC(C)C(=O)OC(=O)C(C)C`: the “caspase-3/7 activation” value was -0.125% (inactive).

For the compound `CC1=NS(=O)(=O)c2cc(Cl)ccc2N1`, the “caspase-3/7 activation” value was 0.0339% [at 42.5 µM] (inactive).

Regarding `CCCCS(=O)(=O)N[C@@H](Cc1ccc(OCCCCC2CCNCC2)cc1)C(=O)O`, the “caspase-3/7 activation” value is 0.111% [at 42.5 µM] (inactive).

With `CN(C)C(=O)Oc1ccc[n+](C)c1`, the “caspase-3/7 activation” value was -0.0522% [at 42.5 µM] (inactive).

Consider `Cc1ccc(C(=O)c2ccc(CC(=O)O)n2C)cc1`, for which the “caspase-3/7 activation” value is -1.68% [at 42.5 µM] (inactive).

As to `NS(=O)(=O)Cc1noc2ccccc12`, the “caspase-3/7 activation” value is -0.894% [at 42.5 µM] (inactive).

Source of the values: PubChem BioAssay (Tox21).
